Drawing on PubChem BioAssay (NCATS), this text covers outcome and Potency for 20 molecules.

The nature of assay [1]: Primary redox qHTS assay for identification of artifact compounds. (AID 1845223). The method, boiled down: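 Redox-cycling detection via DTT (250 uM final) oxidation coupled to Amplex Red (25 uM)/HRP (250 mU/mL) in HBSS. 15 min preincubation plus 30 min after DTT, room temperature. Ex/Em 525/598 nm; 4-parameter Hill fit against DMSO and 10 uM DA3003.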
Assay [2] in a line: Quantitative High-Throughput drug screen in 47 multiple myeloma cell lines against the NCATS MIPE library collection: Delta47_JCRB cell viability assay (AID 1918925; also: nearly all actives have a fitted effect of over 45% in size; also: potency is read from the fitted curve at half-maximal effect). In a few lines: (§1)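 We plated 500 myeloma cells per well, pinned in MIPE 4.0 compounds, and incubated for 48 hours at 37C. ATP was then quantified with CellTiter-Glo, with DMSO and media-only wells defining 100% and 0%.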

A short description of assay [3]: Quantitative High-Throughput drug screen in 47 multiple myeloma cell lines against the NCATS MIPE library collection: EJM_DSMZ cell viability assay (AID 1918926; also: nearly all actives have a fitted effect of over 30% in size; also: potency is read from the fitted curve at half-maximal effect). The method, boiled down: as §1
Assay [4] in a line: Quantitative High-Throughput drug screen in 47 multiple myeloma cell lines against the NCATS MIPE library collection: AMO1_DSMZ cell viability assay (AID 1918927; also: nearly all actives have a fitted effect of over 30% in size; also: potency is read from the fitted curve at half-maximal effect). In a few lines: as §1
Assay [5] can be described thus: Quantitative High-Throughput drug screen in 47 multiple myeloma cell lines against the NCATS MIPE library collection: KMM1_JCRB cell viability assay (AID 1918960). Also: nearly all actives have a fitted effect of over 30% in size. Also: potency is read from the fitted curve at half-maximal effect. The method, boiled down:
(§2)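 500 cells/well; MIPE 4.0 library pinned in; 48 h, 37 °C, 5% CO2; CellTiter-Glo ATP luminescence. Controls: DMSO = 100% viability, medium only = 0%.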

Assay [6] in a line: Quantitative High-Throughput drug screen in 47 multiple myeloma cell lines against the NCATS MIPE library collection: Karpas417_ECACC cell viability assay (AID 1918961). Also: potency is read from the fitted curve at half-maximal effect. To be noted: Karpas417 myeloma viability, CellTiter-Glo ATP luminescence, 48 h; viability (% of DMSO): at 45.8 µM (top of the series). The method, boiled down:
(§3)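 Relative luminescence from CellTiter-Glo served as the viability signal, referenced to DMSO-treated (100%) and cell-free medium (0%) controls. Treatment lasted 48 hours at 37C with 500 cells per well.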

The nature of assay [7]: Quantitative High-Throughput drug screen in 47 multiple myeloma cell lines against the NCATS MIPE library collection: ARP1_JJKsccF8 cell viability assay (AID 1918928; also: nearly all actives have a fitted effect of over 40% in size; also: potency is read from the fitted curve at half-maximal effect). The method, boiled down:
as §2

Assay [8] in a line: Quantitative High-Throughput drug screen in 47 multiple myeloma cell lines against the NCATS MIPE library collection: ARD_JJKsccE7 cell viability assay (AID 1918929; also: potency is read from the fitted curve at half-maximal effect). The method, boiled down: as §1
Assay [9] can be described thus: Quantitative High-Throughput drug screen in 47 multiple myeloma cell lines against the NCATS MIPE library collection: Karpas620_DSMZ cell viability assay (AID 1918959). Also: nearly all actives have a fitted effect of over 30% in size. Also: potency is read from the fitted curve at half-maximal effect. In a few lines:
as §3

A short description of assay [10]: Quantitative High-Throughput drug screen in 47 multiple myeloma cell lines against the NCATS MIPE library collection: FR4_PLB cell viability assay (AID 1918924; also: nearly all actives have a fitted effect of over 35% in size; also: potency is read from the fitted curve at half-maximal effect). In a few lines: as §3

SMILES strings stand for the structures. Records with an inconclusive call do not appear. Unmarked numbers belong to inactive results. Calls of active or inactive are those of the source. Calls follow the shape of the dose curve; as a rule, active = well fitted curve in the direction sought with a large enough effect; inconclusive = small, poorly fitted or top-dose-only effect, or another doubt; inactive = no such curve, though single readings can be large; an effect the other way counts as inactive or inconclusive.

With `NS(=O)(=O)c1ccc(Nc2nc(OCC3CCCCC3)c3[nH]cnc3n2)cc1`, the molecule was called inactive in assay [1]. Besides, the Potency is 16.6 µM (active) in assay [2]; 23.5 µM (active) in assay [3]; 18.7 µM (active) in assay [4]; 18.7 µM (active) in [5]; 14.8 µM (active) in [6].
For `C[C@@]1(c2cc(-c3cncnc3)c(F)cc2F)CCSC(N)=N1`, the call in [1] was inactive. Moreover, the Potency result in assay [2], in [3] and in [7] was “inactive” each time. Also, the Potency in assay [4] was 14.8 µM (active); in assay [8], 0.059 µM (active); in [9] it was 2.35 µM (active); in [6] it was 0.0833 µM (active).
Regarding `Cc1ccccc1C(=O)c1ccc(Nc2ccc(Br)cc2N)cc1Cl`, in [1], the call was inactive. The Potency is 6.62 µM (active) in assay [10], 14.8 µM (active) in assay [3], 0.833 µM (active) in assay [4] and 4.69 µM (active) in [9].
With `CC(C)=CCCC(C)=CCCC(C)=CCCC(C)=CCCC(C)=CCCC(C)=CCCC(C)=CCCC(C)=CCCC(C)=CCO`, the Potency entry in [10], in assay [2], in assay [3], in assay [4], in assay [7] and in [8] was “inactive” throughout. Also, the Potency result in assay [5] is “inactive”.
As for `c1ccc(-c2oc3ncnc(NC[C@@H]4CCCO4)c3c2-c2ccccc2)cc1`, the result in assay [1] was inactive. Further, the Potency entry in assay [4] was “inactive”. For the same molecule, the Potency in [9] was 6.62 µM (active); in assay [5], 3.32 µM (active).
With `COc1cc2ncn(-c3cc(OCc4ccccc4S(C)(=O)=O)c(C#N)s3)c2cc1OC`, the Potency entry in assay [10], in [2], in assay [4], in assay [7], in assay [8] and in [9] was “inactive” in each case. Besides, the Potency entry in assay [5] was “inactive”. Also, in assay [3], the Potency was 3.72 µM (active).
Regarding `CCCCC(F)(F)[C@@]1(O)CC[C@H]2[C@H](CC(=O)[C@@H]2CCCCCCC(=O)O)O1`, the Potency result in assay [10], in assay [2], in [3], in [4], in assay [7] and in assay [8] was “inactive” in each case. Besides, the Potency result in assay [9] and in assay [5] was “inactive” each time.
Take `N#Cc1ccc(Oc2ccc3c(c2)COB3O)cc1`: the outcome in [1] was inactive. The Potency entry in assay [3] is “inactive”. Further, the Potency is 20.9 µM (active) in assay [4] and 16.6 µM (active) in [5].
With `Cc1cn([C@@H]2C[C@@H](O)[C@H](CO)O2)c(=O)[nH]c1=O`, the Potency result in [10], in [2], in [3], in [4], in [7] and in assay [8] was “inactive” each time. Moreover, the Potency result in assay [9], in [5] and in [6] was “inactive” in each case.
Consider `O=C1C(CCC(O)c2ccc(F)cc2)C(c2ccc(O)cc2)N1c1ccc(F)cc1` (centres undefined), for which the Potency entry in [10], in assay [2], in [3], in [4], in assay [7] and in assay [9] was “inactive” throughout.
Turning to `N=C1SC(=Cc2ccc(-c3ccc4c(c3)C(=O)NC4=O)o2)C(=O)N1c1ccc(Br)cc1`, the Potency in [10] is 3.32 µM (active); in [3], 4.18 µM (active); in assay [7], 3.32 µM (active). In addition, the Potency result in assay [2], in [4] and in [9] was “inactive” throughout.
For `CN(C)CCOc1ccc(-c2nc(-c3ccc4c(c3)CCC4=NO)c(-c3ccncc3)[nH]2)cc1`, the Potency is 18.7 µM (active) in assay [10]; 14.8 µM (active) in [2]; 23.5 µM (active) in assay [3]; 18.7 µM (active) in assay [4]; 16.6 µM (active) in assay [7]; 23.5 µM (active) in assay [8]. For the same molecule, the Potency was 14.8 µM (active) in [5] and 9.35 µM (active) in assay [6].
In the case of `CCOC(=O)N1CCN([N+]([O-])=NOc2cc(ON=[N+]([O-])N3CCN(C(=O)OCC)CC3)c([N+](=O)[O-])cc2[N+](=O)[O-])CC1`, the Potency was 4.69 µM (active) in assay [10], 4.69 µM (active) in assay [2] and 2.64 µM (active) in [3]. Further, in assay [4], the Potency result is “inactive”.
As for `CN1CCN2c3ncccc3Cc3ccccc3C2C1` (centres undefined), the Potency entry in assay [10], in assay [2], in assay [3], in assay [4], in assay [7] and in [8] was “inactive” each time. The Potency result in assay [9] and in assay [5] was “inactive” in each case.
Consider `N[C@@H](CC(=O)N1CCn2c(nnc2C(F)(F)F)C1)Cc1cc(F)c(F)cc1F`, for which the Potency result in assay [10], in [2], in [3], in assay [4], in [7] and in [8] was “inactive” each time. Moreover, the Potency entry in assay [9] and in assay [5] was “inactive” throughout.
As for `CN1CC(=O)N2C(Cc3c([nH]c4ccccc34)[C@H]2c2ccc3c(c2)OCO3)C1=O` (some centres undefined), the Potency entry in [10], in assay [2], in assay [3], in assay [4], in assay [7] and in assay [8] was “inactive” throughout. Also, the Potency entry in [9], in assay [5] and in assay [6] was “inactive” throughout.
Consider `CC1CCN(c2cc(N3CCN(C)CC3)ccc2NC(=O)c2cc(C#N)c[nH]2)CC1`, for which the result in assay [1] was inactive. In addition, the Potency entry in assay [9] and in assay [5] was “inactive” in each case.
For `CCCCCOC(=O)Nc1nc(=O)n([C@@H]2O[C@H](C)[C@@H](O)C2O)cc1F` (some centres undefined), the Potency entry in assay [10], in assay [2], in [3], in assay [4], in assay [7] and in assay [9] was “inactive” each time. Besides, in assay [5], the Potency entry was “inactive”.
In the case of `Cc1cccc(-c2[nH]c(C(C)(C)C)nc2-c2ccc3c(c2)OCO3)n1`, the Potency in [10] is 29.6 µM (active); in assay [2] it was 1.32 µM (active); in assay [3] it was 11.8 µM (active); in assay [7], 16.6 µM (active); in assay [8], 5.26 µM (active); in assay [5], 3.72 µM (active). Further, the Potency in [6] was 1.66 µM (active). Moreover, the Potency entry in assay [4] was “inactive”.
`CC1(C)OC2CC3C4CC(F)C5=CC(=O)C=CC5(C)C4C(O)CC3(C)[C@]2(C(=O)CO)O1` (some centres undefined): the Potency result in [10], in assay [2], in assay [3], in [4] and in assay [9] was “inactive” throughout. Moreover, the Potency was 0.0209 µM (active) in assay [7], 0.0187 µM (active) in [8] and 0.0235 µM (active) in assay [5].
